{
  "source": "paper PMC7819943",
  "about": "“Rice protein-binding microarrays: a tool to detect cis-acting elements near promoter regions in rice”",
  "note": "Whole data set: some 39,000 sequences, median “fluorescence intensity (a.u.)” near 4,300, cut for the highest 2% near 39,000. This is one part of a sample in which the highest values are shown more often than they occur.",
  "data": [
    {"target": "T1, OsSMF1 (Oryza sativa, UniProt Q6ZLB0 1-436)", "T1 sequence": "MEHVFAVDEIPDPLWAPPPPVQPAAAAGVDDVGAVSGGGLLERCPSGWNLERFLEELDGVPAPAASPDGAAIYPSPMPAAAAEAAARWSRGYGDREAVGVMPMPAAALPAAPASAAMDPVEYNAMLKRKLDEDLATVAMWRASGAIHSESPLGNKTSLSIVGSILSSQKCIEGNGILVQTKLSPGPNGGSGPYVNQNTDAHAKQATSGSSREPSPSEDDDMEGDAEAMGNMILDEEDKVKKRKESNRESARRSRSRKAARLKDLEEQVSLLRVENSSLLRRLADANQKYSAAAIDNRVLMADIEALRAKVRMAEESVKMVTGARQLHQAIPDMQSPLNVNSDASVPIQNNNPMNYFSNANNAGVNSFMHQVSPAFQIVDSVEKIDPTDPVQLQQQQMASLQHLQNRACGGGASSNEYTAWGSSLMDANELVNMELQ", "assay": "protein-binding microarray (RPBM); PBS, 2% BSA, 51.3 ng/ul salmon testes DNA, 50 uM zinc acetate, 200 nM TF, 25 C, 1 h; high values mean tight binding", "details": "protein: recombinant; tags: N-terminal polyhistidine and DsRed monomer fusion (pET32a); chain copies: 2; label: CyDye5-dUTP incorporated in the synthesized complementary strand; 3' TTTTT single-stranded linker to array surface; dsDNA, one strand shown", "summary_of_the_method": "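Binding signal is reported as fluorescence intensity per feature (arbitrary units) from an Axon 4000B scanner. Incubation used 200 nM of each Ni–NTA-purified, N-terminally polyhistidine- and DsRed-fused transcription factor from E. coli BL21-CodonPlus on a double-stranded custom Agilent array for 1 h at 25 °C, with 50 µM zinc acetate in the buffer, followed by washing.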", "values": [
      {"sequence": "ACGGTAGGAGCTGCAGCGGTCGGGGTGGGAGCAGGGGTCGCGGAGTCACCTAGTGCAG", "binding signal": "3440 fluorescence intensity (a.u.)"},
      {"sequence": "TTTAGAATACTGCTCATACGTCAGTAACAAAGTCACACGACGGAGTCACCTAGTGCAG", "binding signal": "3880 fluorescence intensity (a.u.)"},
      {"sequence": "CCAATATATAATTGCCACGTCATCGCCGCGTCAATGCCACCGGAGTCACCTAGTGCAG", "binding signal": "28100 fluorescence intensity (a.u.)"},
      {"sequence": "TATATATTATACCATTAATGACTGATCCTACCCTCTCATACGGAGTCACCTAGTGCAG", "binding signal": "3290 fluorescence intensity (a.u.)"},
      {"sequence": "TAGCATAGCCAACTGCTGACTCCAAATTATCTATAGTCAACGGAGTCACCTAGTGCAG", "binding signal": "3850 fluorescence intensity (a.u.)"},
      {"sequence": "AAGTTCACAGTGCTGACCACGGTCAAGGTGCCACGTCATCCGGAGTCACCTAGTGCAG", "binding signal": "35200 fluorescence intensity (a.u.)"},
      {"sequence": "TACTGCCACGTAGGCGCCACGTCAGCGAAACCGCCCTCCACGGAGTCACCTAGTGCAG", "binding signal": "58100 fluorescence intensity (a.u.)"},
      {"sequence": "TGAGAATACCAGATGACAAAAGGTGACAGTAGTTAGGAACCGGAGTCACCTAGTGCAG", "binding signal": "4190 fluorescence intensity (a.u.)"},
      {"sequence": "CAACATTAGCAATTAAAATTGCGGGTTATTTGTAAAAGTCCGGAGTCACCTAGTGCAG", "binding signal": "32000 fluorescence intensity (a.u.)"},
      {"sequence": "CGAGGCGGGGTGCACCTTCATGGTCAGTGGCCCGTGGTTCCGGAGTCACCTAGTGCAG", "binding signal": "4270 fluorescence intensity (a.u.)"},
      {"sequence": "GAATCAGTAAATAAAGCGCTAGGTTTAATGATGTCATGGACGGAGTCACCTAGTGCAG", "binding signal": "6840 fluorescence intensity (a.u.)"},
      {"sequence": "AGCTCAGCTGTCACGGTGTCACCTGTCAGCGCCCACAACTCGGAGTCACCTAGTGCAG", "binding signal": "6140 fluorescence intensity (a.u.)"},
      {"sequence": "TAGTAGATCTAGTATTTTATCTTTAGTCCATCTACCGAGCCGGAGTCACCTAGTGCAG", "binding signal": "28500 fluorescence intensity (a.u.)"},
      {"sequence": "TTGTTGAACTATAGGGTAGATGTGATATGTAAGAATTGCCCGGAGTCACCTAGTGCAG", "binding signal": "3280 fluorescence intensity (a.u.)"},
      {"sequence": "AAAGGACGGACAGTTTCCTGCGCAAATTCCACGTTCCACCCGGAGTCACCTAGTGCAG", "binding signal": "3460 fluorescence intensity (a.u.)"},
      {"sequence": "ACCATCTCTCTCTCTCTCTCTGCATGCATATCTTCTCCTCCGGAGTCACCTAGTGCAG", "binding signal": "3210 fluorescence intensity (a.u.)"},
      {"sequence": "TTCCTCGCGCTCCCACGCCACGCAGCAGCCGCAGATCTCCCGGAGTCACCTAGTGCAG", "binding signal": "3630 fluorescence intensity (a.u.)"},
      {"sequence": "CCGCCGCAGCCGCAGCCGGCCAAGCTGGGCGTCGGCGACACGGAGTCACCTAGTGCAG", "binding signal": "39700 fluorescence intensity (a.u.)"},
      {"sequence": "CCCATCTACCCACCCTCCGACACGTGGGCCCCACCCCGACCGGAGTCACCTAGTGCAG", "binding signal": "11000 fluorescence intensity (a.u.)"},
      {"sequence": "AATCTCGGTGCTGAGTGGACATGAATGAATGATGGAATCTCGGAGTCACCTAGTGCAG", "binding signal": "4150 fluorescence intensity (a.u.)"},
      {"sequence": "AAATACATCCAAGAACACAATATATTCCAATATTTTGTCACGGAGTCACCTAGTGCAG", "binding signal": "34500 fluorescence intensity (a.u.)"},
      {"sequence": "ATGCACTTCCTGTCACGGTCCGGCCCATCCTAGCTGCCGGCGGAGTCACCTAGTGCAG", "binding signal": "3290 fluorescence intensity (a.u.)"},
      {"sequence": "CGCGCCATCGGCACGCTGGGCCAACACGGCACGGTGGACCCGGAGTCACCTAGTGCAG", "binding signal": "3820 fluorescence intensity (a.u.)"},
      {"sequence": "CACGCCGCCGCCCGTCGCGAGCTCCACGTCGAGCAGCAGCCGGAGTCACCTAGTGCAG", "binding signal": "4920 fluorescence intensity (a.u.)"},
      {"sequence": "AATTATCATAAAACAACATATTTAAACCATGGTAACATAACGGAGTCACCTAGTGCAG", "binding signal": "6200 fluorescence intensity (a.u.)"},
      {"sequence": "TGGTTCAAAATGTAAACATTAGTTAAATGGTGATCCAAAGCGGAGTCACCTAGTGCAG", "binding signal": "49900 fluorescence intensity (a.u.)"},
      {"sequence": "CGTCCCTTGGACGTCATCTTCTCCTCACGTGCATTGCCTCCGGAGTCACCTAGTGCAG", "binding signal": "4360 fluorescence intensity (a.u.)"},
      {"sequence": "GCCTTCCGTTCCGCTCCTCTACCGCCGCGTCAAGATTCCCCGGAGTCACCTAGTGCAG", "binding signal": "4950 fluorescence intensity (a.u.)"},
      {"sequence": "GGAAGGCGACGCGTTACTGTGCACGATGCGGACCTCGAAACGGAGTCACCTAGTGCAG", "binding signal": "60400 fluorescence intensity (a.u.)"},
      {"sequence": "TTGCGACGGCCATCCTCCGCGCGCGTGACACCAACGCCACCGGAGTCACCTAGTGCAG", "binding signal": "4880 fluorescence intensity (a.u.)"},
      {"sequence": "CACCTTCTTCAAGCTCCCTCCTCTGAAGCCTCTTCTTCTTCGGAGTCACCTAGTGCAG", "binding signal": "34900 fluorescence intensity (a.u.)"},
      {"sequence": "ATTGATGTTACATGCCTCGCAAGCGATGACACGGCAAGCTCGGAGTCACCTAGTGCAG", "binding signal": "5060 fluorescence intensity (a.u.)"},
      {"sequence": "ATGTATTTTATGACAACAGAGTAAACAATGTGATATACATCGGAGTCACCTAGTGCAG", "binding signal": "3220 fluorescence intensity (a.u.)"},
      {"sequence": "GGTGGCGGCGCGGGCCGGGCGGCGGCGGCGGCGGCGGCTCCGGAGTCACCTAGTGCAG", "binding signal": "40400 fluorescence intensity (a.u.)"},
      {"sequence": "TCCGTCGCGATTCGCCACCTCGCCCTCGTCTCGTTTTAGCCGGAGTCACCTAGTGCAG", "binding signal": "3450 fluorescence intensity (a.u.)"},
      {"sequence": "TAAGGCAAAAGCCAAAATTCAAATATAGTTAAAATTAAAGCGGAGTCACCTAGTGCAG", "binding signal": "7150 fluorescence intensity (a.u.)"},
      {"sequence": "CGCCGTCGACACGTGGGGCCCCTCCTCCCGCCGCCGCCGCCGGAGTCACCTAGTGCAG", "binding signal": "9020 fluorescence intensity (a.u.)"},
      {"sequence": "CAAACGGGACGAATTCCTAACCCTCGTCATCCGTCCCTTCCGGAGTCACCTAGTGCAG", "binding signal": "4710 fluorescence intensity (a.u.)"},
      {"sequence": "CATTGCTTTGTTTGATCTTGTGTGCCAATAATTGATGAAACGGAGTCACCTAGTGCAG", "binding signal": "55900 fluorescence intensity (a.u.)"},
      {"sequence": "TTGTTAACTGCTGATGTGTGACCTGACTGTTAAAAGCTGCCGGAGTCACCTAGTGCAG", "binding signal": "9170 fluorescence intensity (a.u.)"},
      {"sequence": "TCAAGGACCTCGTCATCCTCTCAGGTAACACACTTTCCCTCGGAGTCACCTAGTGCAG", "binding signal": "3780 fluorescence intensity (a.u.)"},
      {"sequence": "CGTGTTCGATTCCGCTGCTATCCACGTCGCTACGCGCCACCGGAGTCACCTAGTGCAG", "binding signal": "7020 fluorescence intensity (a.u.)"},
      {"sequence": "CTTGGATCCAACGGCCACGGCTCTCTCATCGCCGCGCCCCCGGAGTCACCTAGTGCAG", "binding signal": "46100 fluorescence intensity (a.u.)"}
    ]}
  ]
}
